Screening results (PubChem)
Hits are enriched below; roughly 4.8% of the tested compounds scored in any of these assays.
USP2a block – qHTS Assay for Inhibitors of Ubiquitin-specific Protease USP2a Using CHOP2 as the Reporter; Ubiquitin carboxyl-terminal hydrolase 2 (Homo sapiens), O75604; USP2 core, Ub-CHOP2 coupled fluorogenic reporter, 485/531; Potency, µM (series often up to 38.3 µM), actives largely listed as inhibitors; 330,000 tested, 0.01% active; AID 463254, 2010
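Cell-free coupled assay: 10nM USP2 core preincubated 30min RT with compound in Tris-HCl pH 8.0/CaCl2/CHAPS buffer, then 25nM Ub-CHOP2 and 25nM reporter substrate; fluorescence (Ex 485/Em 531) read after 60min RT, normalized to NEM inhibition, concentration-response curves fitted.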
ATXN2 expr inh – Primary qHTS for Inhibitors of ATXN expression | HEK-293 ATXN2-luciferase reporter, luminescence, 24 h | Potency, µM (doses to about 57 µM), most hits filed as inhibitors | 360,000 tested, 0.72% active; further: nearly all actives have a fitted effect of over 55% in size
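qHTS (up to 57 uM final) was run with 24 h compound exposure of reporter cells at 37 °C. Each well was multiplexed: SteadyGlo luminescence measured ATXN2-luciferase expression after a fluorogenic Gly-Phe-AFC viability readout (25 uM final).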
USP1-UAF1 inh – Inhibitors of USP1/UAF1: Primary Screen; recombinant USP1/UAF1, Ub-Rhodamine cleavage fluorescence; Potency, µM (series often up to 57.1 µM), actives largely listed as inhibitors; 390,000 tested, 0.23% active; further: nearly all actives have a fitted effect of over 60% in size
Target sequence (O94782 whole entry, looked up): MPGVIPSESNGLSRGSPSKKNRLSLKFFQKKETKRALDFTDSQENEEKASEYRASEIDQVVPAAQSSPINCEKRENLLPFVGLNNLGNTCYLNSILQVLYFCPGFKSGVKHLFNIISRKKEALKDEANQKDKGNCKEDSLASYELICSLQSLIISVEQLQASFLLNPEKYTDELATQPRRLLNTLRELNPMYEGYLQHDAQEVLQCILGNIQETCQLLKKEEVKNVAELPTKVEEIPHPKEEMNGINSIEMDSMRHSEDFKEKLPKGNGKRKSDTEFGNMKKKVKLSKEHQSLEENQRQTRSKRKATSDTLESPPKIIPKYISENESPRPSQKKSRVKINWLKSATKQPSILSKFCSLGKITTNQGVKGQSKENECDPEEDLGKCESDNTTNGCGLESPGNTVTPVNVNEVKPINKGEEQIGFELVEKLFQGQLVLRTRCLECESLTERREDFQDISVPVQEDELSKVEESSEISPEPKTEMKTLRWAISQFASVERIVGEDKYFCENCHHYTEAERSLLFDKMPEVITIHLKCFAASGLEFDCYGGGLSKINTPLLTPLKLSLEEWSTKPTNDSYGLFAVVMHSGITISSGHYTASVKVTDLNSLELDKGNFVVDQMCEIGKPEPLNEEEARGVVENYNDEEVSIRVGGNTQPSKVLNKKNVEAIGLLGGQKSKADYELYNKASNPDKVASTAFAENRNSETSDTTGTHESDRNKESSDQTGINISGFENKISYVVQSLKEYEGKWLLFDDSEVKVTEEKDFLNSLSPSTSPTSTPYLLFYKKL
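High-throughput fluorogenic screen: 1nM USP1/UAF1 complex, Ub-Rho substrate 150nM final, 50mM HEPES pH 7.8 with 0.5mM EDTA, 0.1 mg/ml BSA, 1mM TCEP and 0.01% Tween-20.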
S2 tox – Viability Counterscreen for Primary qHTS for Inhibitors of ATXN expression. S2 cells (HEK-293 line with an ATXN2-luciferase reporter) viability, CellTiter-Fluor protease fluorescence, 24 h. 400,000 tested, 0.49% active. Potency, µM (titrated, usually from 56.7 µM), most hits filed as cytotoxic; further: nearly all actives have a fitted effect of over 40% in size
IL-1B inflam inh – qHTS for Inhibitors of Inflammasome Signaling: IL-1-beta AlphaLISA Primary Screen | THP-1 LPS/ATP IL-1B secretion, AlphaLISA, 16 h; hits give low values | activity change, % at 57.5 µM | 360,000 tested, 4.7% active | AID 743279, 2014; in the data active means activity change below about -50%; inconclusive means mostly about -30% to -49%
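THP-1 cells pretreated 1 hr with compounds (up to 57.5 uM final), then stimulated with LPS (250 ng/mL final) plus ATP (1.25 mM final); secreted IL-1B measured by AlphaLISA after 16 hr, decreased signal indicating inhibition.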
Of the large screens only hits and unclear results are named; the others gave an inactive call; ! = not confirmed by another sample. Unless noted, the call rests on the fitted dose curve; in most records, active means well fitted curve in the direction sought with a large enough effect; inconclusive means small, poorly fitted or top-dose-only effect, or another doubt; inactive means no such curve, though single readings can be large; an effect the other way counts as inactive or inconclusive.

O=C(CCl)N1N=C(c2ccco2)CC1c1ccco1 (stereo not drawn)	IL-1B inflam inh -99
N#C/C(=C\c1ccc([N+](=O)[O-])o1)C(=O)Nc1ccc(F)cc1	ATXN2 expr inh inconclusive, IL-1B inflam inh -90
O=C(NNC(=O)c1ccco1)c1cccc(Br)c1	none
CCN(CC)CCCN(Cc1cc2cc3c(cc2[nH]c1=O)OCO3)C(=S)Nc1ccc(OC)cc1	IL-1B inflam inh -71.4 (no result: S2 tox)
C=CCC(=O)N1CCCC(CNC(=O)c2ccc(-c3ccccc3)cc2)C1 (stereo not drawn)	IL-1B inflam inh -64.1
CCOc1ccccc1CN1CCCC(c2nc(C)ncc2-c2ccc(F)cc2)C1 (stereo not drawn)	none (no result: USP2a block, ATXN2 expr inh, USP1-UAF1 inh, IL-1B inflam inh)
CNC(=O)[C@@H]1C[C@H](NC2CCCCCCC2)CN1Cc1cccc(OC)c1OC	none (no result: USP2a block, ATXN2 expr inh, USP1-UAF1 inh, IL-1B inflam inh)
COCCCNC(=O)C(C#N)c1nc2ccccc2nc1N1CCN(Cc2ccccc2)CC1 (stereo not drawn)	USP2a block inconclusive, IL-1B inflam inh -58
Cc1cccc(S(=O)(=O)c2cn(C)c3cc(N4CCN(c5ccccc5)CC4)c(F)cc3c2=O)c1	none (no result: USP2a block, ATXN2 expr inh, S2 tox, IL-1B inflam inh)
CC[C@@H](C)[C@@H]1CN([C@@H](CN2CCC[C@H]2CN2C(N)=NC[C@H]2C(C)C)C(C)C)C(=N)N1CCc1ccc(Cl)c(Cl)c1	IL-1B inflam inh -78
Cc1ccc(S(=O)(=O)NCCCNS(=O)(=O)c2ccccc2)cc1	none (no result: ATXN2 expr inh)
CCN1CCN(c2ccc(S(=O)(=O)N3CCCCC3)cc2NC(=O)c2ccc(OC(F)F)cc2)CC1	IL-1B inflam inh -76
CCc1nc2ccc(C(=O)Nc3cc(-c4ccccc4)ccc3OC)cn2c1N(C=O)CCC(C)C	ATXN2 expr inh inconclusive, IL-1B inflam inh -59.8 (no result: USP2a block, USP1-UAF1 inh)
Cc1cc(SCC(=O)N/N=C/c2ccc(O)cc2O)nc2ccccc12	ATXN2 expr inh 13µM
CC(C)C[C@@H](CN1CCC[C@H]1CN1C(=O)C(=O)NC[C@@H]1Cc1ccccc1)N1C[C@H](Cc2ccccc2)N(CC2CCCCC2)C(=O)C1=O	ATXN2 expr inh inconclusive (no result: USP2a block, USP1-UAF1 inh, S2 tox)
CC1CCC(C(C)C)C2=C1C(C#N)(C#N)C(C#N)(C#N)C(c1ccccc1)N2 (stereo not drawn)	IL-1B inflam inh -86
CCOC(=O)c1cc(CC)sc1NC(=O)C1CC(=O)NN1Cc1ccccc1 (stereo not drawn)	IL-1B inflam inh -60.3
N#C/C(=C/c1cccc(O)c1)C(=O)NCc1ccc(Cl)cc1	IL-1B inflam inh -103
CCc1nc2ccc(C(=O)NCCc3ccccn3)cn2c1N(CCC(C)C)CCN(C)C	none (no result: USP2a block, USP1-UAF1 inh)
O=C1CSC(=S)N1Nc1ccccc1	ATXN2 expr inh inconclusive, USP1-UAF1 inh inconclusive (no result: USP2a block)
CC/C(=N\Nc1ccc([N+](=O)[O-])cc1)c1ccccc1	USP1-UAF1 inh inconclusive, IL-1B inflam inh -51.0
CCc1ccccc1NC(=O)CCc1c(C)nc2cc(-c3ccccc3)nn2c1C	none (no result: USP2a block, IL-1B inflam inh)
Cc1ccc(-c2nnnn2-c2ccc(C)cc2)cc1	S2 tox inconclusive
OCCN1CCN(c2ncnc3c2c(-c2ccccc2)cn3-c2ccc(Br)cc2)CC1	IL-1B inflam inh -83.2
Cc1cccc(NC(=O)c2cc(S(=O)(=O)NCCc3ccccc3)ccc2F)c1C	none (no result: USP2a block, ATXN2 expr inh, S2 tox, IL-1B inflam inh)
CCC[C@@H](CN1CCC[C@H]1CN1C(N)=NC[C@H]1C(C)C)N1C[C@@H](Cc2ccccc2)N(CCCC2CCCC2)C1=N	IL-1B inflam inh -63
Cc1ccccc1-c1nc(SCC(=O)NCc2ccco2)c2c(=O)n(C)c(=O)n(C)c2n1	none (no result: USP2a block, IL-1B inflam inh)
O=C1/C(=C/c2cccnc2)SC(=S)N1N1CCOCC1	none
Cc1c(Cl)cccc1NC(=S)NC(=O)c1ccccc1	S2 tox inconclusive (no result: USP2a block, ATXN2 expr inh)
